High-throughput results as filed in PubChem BioAssay.
NPR2 activator – GC-B (human) receptor activation. P20594. HEK293-GC-B cells, CNP EC30, cGMP TR-FRET; 0% at EC30 CNP, 100% saturating CNP. activation, % at 10 µM. actives 0.11% (n = 370,000). AID 1920062;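 active = activation at 10 µM reaching about 35% in either raw or pattern-adjusted values, limit read from the data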
GC-A act – GC-A (human) enzyme activation | HEK293 GC-A cells, cGMP TR-FRET, EC30 ANP; 0% at EC30 ANP, 100% saturating ANP | activation, % at 10 µM | actives 0.14% (n = 370,000); in the data active = activation above about 40%
Rin1 Abl inh – blocks binding of human Rin1 to Abl; actives 0.4% (n = 360,000); P00519+Q13671; TR-FRET Rin1/Abl binding, biochemical; inhibition, % at 7.35 µM; in the data active = inhibition above about 5%, passing the limit was not always enough
Target sequence (P00519 whole entry, looked up): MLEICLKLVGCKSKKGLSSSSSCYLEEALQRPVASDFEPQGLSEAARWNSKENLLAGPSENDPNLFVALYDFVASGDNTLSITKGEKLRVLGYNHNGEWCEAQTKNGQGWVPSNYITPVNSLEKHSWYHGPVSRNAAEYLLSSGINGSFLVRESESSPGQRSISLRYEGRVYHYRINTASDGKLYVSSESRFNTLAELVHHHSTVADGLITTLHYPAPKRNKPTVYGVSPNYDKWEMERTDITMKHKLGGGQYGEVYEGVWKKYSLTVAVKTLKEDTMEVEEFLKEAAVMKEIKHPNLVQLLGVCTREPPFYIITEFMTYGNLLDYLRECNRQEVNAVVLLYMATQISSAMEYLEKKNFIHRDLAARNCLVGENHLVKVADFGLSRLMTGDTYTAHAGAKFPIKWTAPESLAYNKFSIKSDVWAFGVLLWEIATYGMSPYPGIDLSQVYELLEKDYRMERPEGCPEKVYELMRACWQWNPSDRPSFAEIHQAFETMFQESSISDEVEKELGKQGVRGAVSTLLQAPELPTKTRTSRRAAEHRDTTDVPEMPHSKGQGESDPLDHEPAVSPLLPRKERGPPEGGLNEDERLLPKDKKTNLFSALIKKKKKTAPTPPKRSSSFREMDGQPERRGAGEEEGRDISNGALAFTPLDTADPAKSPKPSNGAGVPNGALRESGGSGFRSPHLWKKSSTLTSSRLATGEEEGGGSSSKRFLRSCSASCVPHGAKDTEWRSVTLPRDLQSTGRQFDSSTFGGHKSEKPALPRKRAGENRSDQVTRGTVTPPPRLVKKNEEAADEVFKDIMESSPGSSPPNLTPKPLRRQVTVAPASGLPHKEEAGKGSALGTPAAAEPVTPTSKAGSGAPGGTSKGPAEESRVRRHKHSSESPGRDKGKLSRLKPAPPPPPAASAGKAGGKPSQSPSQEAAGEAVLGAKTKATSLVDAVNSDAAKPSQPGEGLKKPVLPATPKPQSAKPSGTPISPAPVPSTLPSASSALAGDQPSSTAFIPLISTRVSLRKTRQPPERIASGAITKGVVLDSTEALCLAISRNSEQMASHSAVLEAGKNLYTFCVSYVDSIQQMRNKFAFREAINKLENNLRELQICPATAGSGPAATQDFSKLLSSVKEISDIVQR
Target sequence (Q13671 whole entry, looked up): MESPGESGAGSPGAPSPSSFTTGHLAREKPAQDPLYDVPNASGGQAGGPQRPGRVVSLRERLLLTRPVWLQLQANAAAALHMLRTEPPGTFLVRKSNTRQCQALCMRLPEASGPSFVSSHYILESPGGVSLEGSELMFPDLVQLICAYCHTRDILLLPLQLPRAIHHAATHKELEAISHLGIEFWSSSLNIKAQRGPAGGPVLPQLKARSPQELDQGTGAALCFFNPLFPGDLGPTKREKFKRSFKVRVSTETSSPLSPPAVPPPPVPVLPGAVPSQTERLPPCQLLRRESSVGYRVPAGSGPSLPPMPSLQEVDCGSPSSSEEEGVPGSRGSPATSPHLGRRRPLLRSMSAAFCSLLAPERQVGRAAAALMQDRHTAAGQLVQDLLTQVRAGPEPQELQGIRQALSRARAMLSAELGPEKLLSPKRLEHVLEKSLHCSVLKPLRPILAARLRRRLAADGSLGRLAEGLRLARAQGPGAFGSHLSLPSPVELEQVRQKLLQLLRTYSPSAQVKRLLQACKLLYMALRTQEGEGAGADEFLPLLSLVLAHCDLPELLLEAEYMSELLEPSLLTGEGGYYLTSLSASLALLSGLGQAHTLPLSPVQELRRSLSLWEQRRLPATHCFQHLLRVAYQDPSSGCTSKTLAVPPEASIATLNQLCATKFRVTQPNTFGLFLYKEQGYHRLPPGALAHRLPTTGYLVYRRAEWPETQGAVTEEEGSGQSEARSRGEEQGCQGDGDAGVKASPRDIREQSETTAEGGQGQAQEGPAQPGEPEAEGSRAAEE
CaV13 ICDI inh – Primary screen for inhibitors of IQ motif and Ca2+-dependent inactivation inhibitor domain binding in CACNA1D, Förster resonance energy transfer in living cells, …; inhibition, % at 12.3 µM; HEK cells, CFP/YFP FRET ICDI-IQ, plate reader, 10 min; percent FRET-ratio fall versus neutral wells; actives 0.098% (n = 340,000);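 active = mean replicate inhibition of at least 30% and at least 1% of replicates passing that level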;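 note: 0% = median of the neutral control wells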
Rin1 Abl conf – Rin1-Abl interaction inhibition confirmation. shares compounds with Rin1 Abl inh. TR-FRET Rin1-Abl binding, purified proteins. inhibition, % at 7.35 µM. actives 49% (n = 1,300). AID 602124
GFP quench-1 – GFP fluorescence interference artifact; actives 8.5% (n = 1,300); inhibition, % at 6.75 µM; inhibitors/quenchers counterscreen; shares compounds with Rin1 Abl inh;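 note: ABL1-eGFP fusion protein alone without its partner RIN1-SBP; 0% = protein with vehicle and 100% = wells lacking protein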
GFP quench dose – quenches GFP in dose response, Rin1-Abl counter-screen; shares compounds with Rin1 Abl inh; GFP fluorescence interference/quenching counterscreen; IC50, µM; 230 tested, under 10 active; AID 602182; call rule not given here;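 note: ABL1-eGFP fusion protein alone without its RIN1 binding partner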
GFP quench-2 – quenches GFP fluorescence in Rin1-Abl counterscreen; IC50, µM; shares compounds with Rin1 Abl inh; GFP fluorescence quenching counterscreen, biochemical; 25 tested, under 10 active; call rule not given here
* = called active by the depositor; · = no result given; ! = not confirmed by another sample. Shown are actives, neighbours in structure and some others; about 0.67% of the full set was active somewhere. Cut-off read from the data, not from the text of the source, unless noted: active = inhibition above about 6.5%; inactive = the rest.

SMILES	NPR2 activator	GC-A act	Rin1 Abl inh	CaV13 ICDI inh	Rin1 Abl conf	GFP quench-1	others
O=C(COC(=O)CNC(=O)c1ccco1)NCCN1C(=O)CSC1=O	10	4	5.0*	-4	-2	-1
CC1=NN(c2ccccc2)C(=O)/C1=C\c1cn(-c2ccccc2)nc1C	-1	-5	-1	-17	·	·
CCCCNC(=O)C1CCCN1C(=O)Nc1ccc2c(c1)OCO2 (stereo not drawn)	1	7	·	·	·	·
Cc1[nH]c(=O)[nH]c1C(=O)CCCCC(=O)OCC(=O)Nc1ccccn1	3	-1	90*	·	97*	-1
Cn1c(=O)c2c(nc(-n3ccnc3)n2Cc2ccccc2)n(C)c1=O	1	-7	15*	-5	13*	1
CN(CC(=O)Nc1cc(S(=O)(=O)N2CCOCC2)ccc1Cl)C1CCS(=O)(=O)C1 (stereo not drawn)	7	0	9.4*	-5	1	-1
COc1cccc(CN(C)C(=O)c2cc(S(=O)(=O)NC3CCCCC3)ccc2C)c1OC	2	1	-1	-6	·	·
C[C@@H]1O[C@@H](Oc2c(-c3cc(O)c(O)c(O)c3)oc3cc(O)cc(O)c3c2=O)[C@H](O)[C@H](O)[C@H]1O	-2	-3	44*	-9	45*	17*
Cc1ccc(C(=O)NC(C)c2ccccc2)cc1S(=O)(=O)N1CCOCC1 (stereo not drawn)	-1	2	2	-8	·	·
COc1ccc(OC)c(NC(=O)O[C@@H]2CC[C@@]34CCCN3C(=O)CCC[C@H]4C2)c1	-5	-5	·	·	·	·
C/C=C/C=C/C(=O)N1C[C@H](C)N(C)C[C@H]1C	8	2	·	·	·	·
Oc1ccc(/C=N/N2CCCCC2)c(O)c1O	-1	-1	25*	-5	32*	6	GFP quench dose=>68
Oc1ccc(N=Nc2ccc3c(c2)OCCO3)c2cccnc12	4	2	11*	1	8.4*	8.1*
COc1ccc(-n2c(SCC(=O)NCC3CCCO3)nnc2-c2ccncc2)cc1 (stereo not drawn)	5	2	·	·	·	·
Clc1ccc(-n2ncc3c(N4CCCCCC4)ncnc32)cc1	0	8	2	-6	·	·
Cc1ccccc1C(=O)N1CCC(C(=O)Nc2ccc(S(=O)(=O)N3CCCCC3)cc2)CC1	2	0	12*	-3	7.8*	-1
CC(C)Cn1cnc2c(c1=N)C(c1ccccc1)C1=C(CC(C)(C)CC1=O)O2 (stereo not drawn)	-8	-10	7.0*	-4	1	-1
Cc1cc(=O)n(-c2ccc(O)cc2)[nH]1	-7	3	3	·	·	·
O=C(Nc1ccc(F)cc1)OCCCN1C(=O)CCC12CCCCC2	0	0	·	·	·	·
CCOC(=O)[C@@]12CN(C(=O)OC(C)(C)C)CC=C1N(Cc1ccc(OC)cc1)C(=O)[C@H]2CC(=O)NCCCN1CCCC1=O	0	1	·	·	·	·
COC(=O)c1cc(C2(c3c[nH]c4ccccc34)CCN(C(=O)OC(C)(C)C)CC2)n2ccccc12	4	-4	·	·	·	·
c1ccc(-c2c[nH]c3cccc(C4CCCCC4)c23)cc1	-7	-6	·	·	·	·
Cc1cccc(NC(=O)[C@H](NC(=O)[C@@H]2Cc3ccccc3CN2)c2ccccc2)c1	-7	1	2	-6	·	·
COc1ccccc1C(CNC(=O)COc1cc(C)ccc1Cl)N1CCCC1 (stereo not drawn)	-5	-3	2	-6	·	·
CS(=O)(=O)N(CC(=O)Nc1ccc(S(=O)(=O)N2CCOCC2)cc1)c1ccccc1Br	-2	-4	9.4*	-4	-3	2
SMILES	NPR2 activator	GC-A act	Rin1 Abl inh	CaV13 ICDI inh	Rin1 Abl conf	GFP quench-1	others
Cc1cc(Br)ccc1NC(=O)CSc1nnc(CN2CCOCC2)n1C	-4	3	10*	-2	6	1
Cc1ccc(C(=O)NCCc2nnc3ccc(SCC(=O)N4CCCC4)nn23)cc1	2	3	15*	·	11*	-1
COc1cccc(NC(=O)CN(C)C(=O)CCCNC(=O)c2ccc(Cl)cc2)c1	-4	-2	2	-2	·	·
O=C(Cn1ccc(NC(=O)OCc2ccccc2)nc1=O)NCCCN1CCCC1=O	-3	-2	12*	-6	6.6*	0
CCOc1cc(N2CCOCC2)c(OCC)cc1NC(=O)c1[nH]c(C)c(C(C)=O)c1C	3	8	0	-6	·	·
NC(=O)c1c(NC(=O)c2c(F)cccc2F)sc2c1CCN(Cc1ccccc1)C2	3	0	0	-2	·	·
O=C(c1cc(COc2cccc3cccnc23)on1)N1CCC[C@H]1CO	4	8	54*	-7	50*	-1	GFP quench dose=>67;GFP quench-2=>68
C[C@H](CO)N1C[C@H](C)[C@@H](CN(C)Cc2ccncc2)Oc2c(NC(=O)c3ccncc3)cccc2C1=O	-2	1	9.3*	-6	9.5*	0
COc1ccc(CCCc2nnc(SCC(=O)Nc3nccs3)n2C)cc1C	-7	-6	8.4*	-5	5	3
O[C@H](COc1ccccc1)CN1CCC(C(O)(c2ccccc2)c2ccccc2)CC1	-13	-12	·	·	·	·
COC(=O)c1ccc(CSc2nnc(-c3c[nH]c4ccccc34)n2C)o1	-2	0	26*	-7	32*	0	GFP quench dose=>68
CCOC(=O)c1ccc2ncc(C(=O)OCC)c(NCCN(C)C)c2c1	-4	3	7.9*	-6	-1	1
Nc1ccc2c(c1)C(=O)C(=O)c1ccccc1-2	-12	-9	10*	·	5	4
C[C@@H]1O[C@@H](Oc2c(-c3ccc(O)c(O)c3)oc3cc(O)cc(O)c3c2=O)[C@H](O)[C@H](O)[C@H]1O	2	-3	18*!	-6	12*	3
Cc1ccc(C=NNC(=O)CSc2nc3sc4c(c3c(=O)n2-c2ccccc2)CCCC4)s1	-3	1	·	·	·	·
Oc1ccc(/C=N/N2CCOCC2)c(O)c1O	11	-7	30*	-8	33*	7	GFP quench dose=>68
CC(=O)c1cccc(-c2ccnc3c2CC(C(=O)NCc2ccc(N4CCN(C)CC4)cc2)O3)c1 (stereo not drawn)	2	-1	25*	-6	18*	-1	GFP quench dose=>68
CC1Cc2ccccc2N1C(=O)COC(=O)/C=C/c1cccc(F)c1 (stereo not drawn)	-10	0	12*	-20	-2	-1
